High-throughput results (PubChem)
Most compounds without a hit are left out; they make up all but 21% or so of the library.
Pf growth 96h: P. falciparum growth inhibition at 96 hour, primary screen for plastid delayed-death inhibitors. Potency, µM (top dose mostly 28.7 µM), for inactives: at the top dose activity change, negative = inhibition, hits mostly inhibitors. 320,000 compounds, 6.9% hits. P. falciparum luciferase reporter growth, 96 h. AID 504834; further: potency means the concentration at half of the fitted maximal effect; on the % scale 0 is the no-effect control and ±100 the full control effect
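Erythrocytes infected with luciferase-expressing P. falciparum were dispensed at 2% hematocrit and 0.05% parasitemia (final), then incubated with compounds 96 hours at 37 C in 5% CO2. Luminescence after detection reagent addition reported growth.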
Cycloheximide cs: affects cycloheximide protein synthesis inhibition readout, counter-screen. 300,000 compounds, 12% hits. cell reporter, cycloheximide protein synthesis inhibition counterscreen. max response, %; in the data active means max response mostly above about 13%, no sharp cut-off; inactive means mostly below about 14%; further: read at 38.3 µM for the half of the compounds with a filed dose; 0% is about no effect
FBPA Giardia inh: Giardia lamblia aldolase inhibition; A8B2U2; purified Giardia FBPA; Potency, µM (highest dose often 59.6 µM), for inactives: top-dose activity, negative = inhibition, usual class: inhibitors; 290,000 compounds, 0.71% hits; AID 2451; further: potency means the concentration at half of the fitted maximal effect; on the % scale 0 is the no-effect control and ±100 the full control effect; nearly all actives have a fitted effect of over 55% in size
Target sequence (A8B2U2 whole entry, looked up): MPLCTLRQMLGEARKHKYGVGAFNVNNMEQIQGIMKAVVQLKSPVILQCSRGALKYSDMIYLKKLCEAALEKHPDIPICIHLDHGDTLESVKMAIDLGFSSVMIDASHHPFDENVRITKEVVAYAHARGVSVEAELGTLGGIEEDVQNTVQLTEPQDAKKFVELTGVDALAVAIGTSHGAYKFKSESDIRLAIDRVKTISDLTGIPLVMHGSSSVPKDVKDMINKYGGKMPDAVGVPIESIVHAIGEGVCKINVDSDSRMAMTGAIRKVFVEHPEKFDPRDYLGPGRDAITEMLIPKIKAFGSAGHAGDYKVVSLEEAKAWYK
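Giardia FBPA (40 nM reagent) was preincubated 10 min at RT with compound (up to 57.5 uM final), then substrate plus GAPDH/TPI/NAD/arsenate coupling system with diaphorase/resazurin was added; resorufin fluorescence (525/598 nm) was read after 20 min.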
Pf growth 48h: P. falciparum growth inhibition at 48 hours (one generation); Potency, µM (titrated, usually from 28.7 µM), without a hit: top-dose activity change, negative = inhibition, actives largely listed as inhibitors; P. falciparum luciferase growth in erythrocytes, 48 h; 310,000 compounds, 5.9% hits; further: potency means the concentration at half of the fitted maximal effect; on the % scale 0 is the no-effect control and ±100 the full control effect
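Luminescence readout; reporter = integrated firefly luciferase in P. falciparum. RBC culture at 2% hematocrit, 0.1% parasitemia final, 37 C/5% CO2; decreased signal taken as growth inhibition.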
NS1 function inh: blocks influenza NS1 protein function | 270,000 compounds, 0.4% hits | Potency, µM (highest dose often 46.1 µM), for the others: at the top dose activity, positive = more growth | AID 2326; calls by dose curve; further: potency means the concentration at half of the fitted maximal effect; actives are rising curves; nearly all actives have a fitted effect of over 50% in size
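OD600 was taken as the measure of yeast growth restored by compound in an NS1-expressing S. cerevisiae strain. Cells had been washed out of glucose medium and diluted 1:100 into galactose -URA medium, pH 6.0.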
Shiga inhibitor: Shiga toxin inhibition; Vero cells, Shiga toxin protein synthesis inhibition reporter; inhibition, % at 38.7 µM; 290,000 compounds, 9.2% hits; in the data active means inhibition mostly above about 28%, no sharp cut-off; inactive means mostly below about 43%; further: 0% is about no effect
* hit, by the source's call; i = inactive; ? = inconclusive; · = no result given; [ ] = remark or other dose. Unless noted, the call rests on the fitted dose curve; in most records, active means well fitted curve in the direction sought with a large enough effect; inconclusive means small, poorly fitted or top-dose-only effect, or another doubt; inactive means no such curve, though single readings can be large; an effect the other way counts as inactive or inconclusive.

SMILES | Pf growth 96h | Cycloheximide cs | FBPA Giardia inh | Pf growth 48h | NS1 function inh | Shiga inhibitor
Cc1cccc(CNc2ncncc2-c2ccc3c(c2)OCO3)c1 | · | · | -7% | · | · | ·
CC(C)(C)c1ccc(C(=O)NCc2nnc(SCC(=O)NCC3CCCO3)o2)cc1 (configuration not stated) | 8% | -1 | -21% | -4% | 7% | -4
O=C(Cc1ccccc1)c1ccc(Cl)cc1 | -9% | 32* | 3% | 10% | 3% | 60*
Cc1ccc(NC(=O)CNc2cccc(S(=O)(=O)N3CCOCC3)c2)cc1F | 6.6µM* | · | · | 10µM* | · | ·
CCOc1cc(/C=C2/SC(=S)NC2=O)ccc1OC(=O)c1ccco1 | 6% | 12* | 6% | 30% | · | 44
CCOC(=O)c1ccc(NC(=O)N2CCCCCC2)cc1 | -4% | 76* | 7% | 214% | -13% | 123*
O=C(Nc1ccc2c(c1)oc1ccccc12)C1CC1 | · | 46* | 8% | 124% | -63% | 95*
COc1cc(C(=O)Nc2ccc(N3CCN(C(=O)c4ccc(C)cc4)CC3)cc2)cc(OC)c1OC | -18% | -2 | · | 24% | 16% | -16
COC(=O)c1cc(NC(=O)CN2CCOCC2)cc(C(=O)OC)c1 | 0% | 1 | -2% | ? | 4% | -13
O=C(CCC(=O)N1CCOCC1)NCCc1ccccc1 | 76% | · | · | 84% | · | ·
Cc1ccc(S(=O)(=O)N2CCCC(C(=O)Nc3cccnc3)C2)cc1 (configuration not stated) | -14% | -1 | 0% | · | 2% | -21
Cn1ccnc1SCC(=O)NC1(C#N)CCCCC1 | 12% | · | · | 55% | · | ·
COC(=O)c1[nH]c2cccc(C)c2c1NC(=O)CN1CCN(c2ccccc2OC)CC1 | -24% | -5 | 2% | ? | -54% | -7
O=C(OCc1ccc(Cl)c(Cl)c1)c1cccnc1Cl | 9% | 23* | -4% | -3% | -40% | 25
CCCCOCC(O)Cn1c(C)nc2ccccc21 (configuration not stated) | 32% | -2 | ? | 14% | -3% | -15
Cc1ccc(Nc2nc(N3CCOCC3)nc(N3CCOCC3)n2)cc1 | ? | 14* | -1% | ? | -29% | -3
O=C(Nc1ccc2ncccc2c1)c1ccccc1 | ? | -1 | 0% | 1% | -3% | -3
C[C@@H]1C[C@H]2OC(=O)C3(CO3)[C@H]2[C@H](O)[C@]2(C)C(=O)C3OC3[C@@H]12 (some centres not stated) | ? | 21* | 8% | 12µM* | 10% | 40*
Cc1cnc(C(=O)Nc2nnc(C3CC3)s2)cn1 | 46% | 32* | ? | 27% | -4% | 23
CCN(CC(=O)Nc1c(F)cccc1F)C(=O)/C=C/c1cn(Cc2ccccc2)nc1-c1cccnc1 | ? | 8 | · | ? | 5% | -21
O=C(CSCC(=O)OCC(=O)c1ccc(Br)cc1)Nc1cccc2ccccc12 | 103% | -4 | -1% | 33% | -11% | -6
COc1cccc(NC(=O)c2ccn(C)n2)c1 | i | 41* | -5% | i | 1% | 72*
O=C(Nc1cccc(NC(=O)c2ccco2)n1)c1ccco1 | -17% | -3 | 11% | 45% | -15% | 2
Cc1ccc(NC(=O)c2cc3c(s2)CCCC3)cc1 | 196% | 54* | -17% | 207% | · | 104*
COc1ccccc1NC(CC(=O)c1ccccc1)C(=O)OCC(=O)c1ccc(Br)cc1 (configuration not stated) | 113% | 102* | -7% | 250% | 12% | 115*
SMILES | Pf growth 96h | Cycloheximide cs | FBPA Giardia inh | Pf growth 48h | NS1 function inh | Shiga inhibitor
N#CCSc1nnc(COc2cccc3ccccc23)n1-c1ccccc1 | 25% | -3 | 12% | ? | 9% | -9
COc1ccc(NS(=O)(=O)c2ccc3oc(SC(C)C(N)=O)nc3c2)cc1 (configuration not stated) | 4.7µM* | 1 | · | 2.3µM* | 9% | -16
CCOC(=O)c1ccc(OCCOc2ccccc2C)cc1 | ? | 34* | ? | 2% | 7% | ·
Cc1ccc(S(=O)(=O)N2CCN(C(=O)c3ccc4ccccc4n3)CC2)c(C)c1 | -15% | · | · | 57% | · | ·
Cc1ccc(S(=O)(=O)n2nc(-c3ccco3)nc2SCc2ccccc2)cc1 | 9% | 34* | -10% | 43% | -33% | 86*
O=C(N=C1SC2CS(=O)(=O)CC2N1c1ccc(Cl)c(Cl)c1)C1CCCO1 (configuration not stated) | 28% | -3 | -6% | -4% | 2% | -5
COc1ccccc1CCNC(=O)C(=O)NCC1OCCN1S(=O)(=O)c1ccc(OC)c(OC)c1 (configuration not stated) | ? | 1 | 12% | ? | 4% | -3
COc1cc(OC)cc(C(=O)Nc2ccccc2C(=O)N2CCCC2)c1 | 78% | 30* | -2% | 122% | -14% | 60*
C/C(CCC(=O)OC[C@@H]1O[C@H](C#Cc2ccccc2)C=C[C@@H]1Oc1ccc(C)cc1)=N/O[C@@H](C)c1cc(-c2c(C)cc(C)cc2C)no1 | · | · | 1%[12.9 µM] | · | · | ·
CCS(=O)(=O)Nc1ccc(C2=NN(C(=O)c3ccco3)C(c3cccc(F)c3)C2)cc1 (configuration not stated) | ? | -1 | -12% | ? | · | 15
Cc1cc(OC(C)C(=O)Nc2ccncc2)ccc1Cl (configuration not stated) | 9.3µM* | -1 | 13% | ? | -45% | -12
O=S(=O)(c1cccc(C(F)(F)F)c1)N1CCN(c2nnnn2-c2ccccc2)CC1 | 8.3µM* | -3 | 1% | -2% | 0% | -6
COc1ccc(O[C@H]2C=C[C@@H](c3ccccc3)O[C@H]2COC(=O)CC/C(C)=N\O[C@@H](C)CN2CCCc3nc(C)c(C)cc32)cc1 | · | · | 0%[12.9 µM] | · | · | ·
COC(=O)c1nn(-c2cccc(C(F)(F)F)c2)c(=O)cc1Sc1ccccn1 | 37% | -1 | 2% | 1% | -1% | -27
c1ccc(CNc2nc(-c3ccc4c(c3)OCO4)nc3ccccc23)cc1 | · | · | -14% | · | · | ·
Cc1cccc(-n2nnnc2SCC(=O)c2cc(C)n(CC3CCCO3)c2C)c1 (configuration not stated) | ? | 13 | -8% | -24% | -12% | 26
Cc1nc(C(=O)NC2CCOCC2)sc1C1(C)CC(c2ccccc2)=NO1 (configuration not stated) | 33% | 11* | 2% | 40% | -4% | 22
CCN(CC)CCNC(=O)c1c(C)[nH]c(/C=C2\C(=O)Nc3ccc(F)cc32)c1C | 2.7µM* | · | · | 2.1µM* | · | ·
CC(=O)c1c(O)cc(O)cc1O | · | · | -14% | · | · | ·
Cc1n[nH]c(C)c1S(=O)(=O)N1CCc2ccccc2C1 | 10µM* | -6 | · | -19% | 3% | 5
Nc1nc(Cl)nc2c1ncn2[C@@H]1O[C@H](CO)[C@@H](O)[C@H]1O | 6.6µM* | -3 | -4% | ? | -3% | -14
C/C(=N\NC(=O)c1c(C)nc2ccccn12)c1ccc(C(C)(C)C)cc1 | 13% | 11 | 4% | -2% | 0% | 4
O=C(NCc1cccs1)c1cc2c(s1)CCCC2 | 111% | 45* | -10% | 120% | -38% | 86*
